# Test results published in PubChem BioAssay (EPA / NIEHS).
# Results filed as inconclusive are left out. Activity calls are given as the source filed them. Rule for the calls, unless noted: active = hit-call score of the fitted dose curve at least 0.9, where 1 is the maximum; inconclusive = response in the unintended direction; inactive = score below 0.9.
# Tests used:
# [1] = target: human Peroxisome Proliferator-activated Receptor alpha (PPARa), PPARA (gene 5465) (UniProt Q07869); test: ATG_PPARa_TRANS: Attagene TRANS-FACTORIAL HepG2 Assay for human Peroxisome Proliferator-activated Receptor alpha (PPARa) (AID 2283001)
# Sequence of human Peroxisome Proliferator-activated Receptor alpha (PPARa), PPARA (gene 5465) (Q07869 whole entry, looked up, the tested form may be a part): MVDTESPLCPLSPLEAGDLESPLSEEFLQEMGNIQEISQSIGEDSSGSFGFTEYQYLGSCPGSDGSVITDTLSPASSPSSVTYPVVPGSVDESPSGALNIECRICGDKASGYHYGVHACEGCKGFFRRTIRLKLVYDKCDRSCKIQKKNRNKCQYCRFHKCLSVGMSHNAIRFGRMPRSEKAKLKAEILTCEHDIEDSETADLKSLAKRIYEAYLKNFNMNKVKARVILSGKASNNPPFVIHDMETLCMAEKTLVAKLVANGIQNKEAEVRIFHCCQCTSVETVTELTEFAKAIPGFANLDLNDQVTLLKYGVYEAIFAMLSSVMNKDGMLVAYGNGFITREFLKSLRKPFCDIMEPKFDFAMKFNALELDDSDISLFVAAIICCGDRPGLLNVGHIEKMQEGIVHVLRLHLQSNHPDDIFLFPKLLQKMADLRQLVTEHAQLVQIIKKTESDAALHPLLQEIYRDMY
# Procedure, shortened: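 Read-out is fluorescence of reporter cDNA fragments resolved by capillary electrophoresis after RT-PCR. Human HepG2 liver cells carried transfected PPARa-Gal4 chimera and GAL4-UAS reporter units, treated 24 h; activity scored as increase over DMSO.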
# [2] = target: Nuclear receptor subfamily 1 group I member 2 (Homo sapiens) (UniProt O75469); test: ATG_PXR_TRANS: Attagene TRANS-FACTORIAL HepG2 Assay for human Pregnane X Receptor (PXR) (AID 2283008)
# Procedure, shortened: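 HepG2 cells transiently transfected with GAL4-UAS reporter units and PXR-Gal4 chimera, exposed 24 h. Reporter mRNA quantified by RT-PCR, fluorescent labelling, HpaI digestion and capillary electrophoresis; gain of signal vs DMSO.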
# [3] = target: human RAR-related Orphan Receptor beta (RORb), RORB (gene 6096) (UniProt Q92753); test: ATG_RORb_TRANS: Attagene TRANS-FACTORIAL HepG2 Assay for human RAR-related Orphan Receptor beta (RORb) (AID 2283010)
# Sequence of human RAR-related Orphan Receptor beta (RORb), RORB (gene 6096) (Q92753 whole entry, looked up, the tested form may be a part): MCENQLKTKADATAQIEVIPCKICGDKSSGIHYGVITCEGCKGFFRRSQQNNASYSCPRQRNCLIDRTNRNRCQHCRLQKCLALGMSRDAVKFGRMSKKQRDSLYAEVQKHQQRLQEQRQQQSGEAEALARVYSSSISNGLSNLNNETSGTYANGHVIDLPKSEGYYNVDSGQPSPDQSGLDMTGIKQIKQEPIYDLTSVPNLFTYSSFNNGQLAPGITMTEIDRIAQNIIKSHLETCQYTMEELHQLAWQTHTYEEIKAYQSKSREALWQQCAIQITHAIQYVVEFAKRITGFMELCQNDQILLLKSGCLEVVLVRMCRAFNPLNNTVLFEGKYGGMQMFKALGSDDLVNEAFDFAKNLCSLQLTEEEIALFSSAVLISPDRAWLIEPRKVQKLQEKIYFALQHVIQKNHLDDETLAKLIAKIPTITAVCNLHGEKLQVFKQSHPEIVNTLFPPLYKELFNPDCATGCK
# Procedure, shortened: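 Readout is reporter-gene mRNA induction, detected as fluorescence after RT-PCR and capillary electrophoresis, fitted for gain of signal against DMSO controls. Transiently transfected HepG2 liver cells carrying GAL4-UAS reporter constructs were treated for 24 hours.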
# [4] = target: Retinoic acid receptor RXR-alpha (Homo sapiens) (UniProt P19793); test: ATG_RXRa_TRANS: Attagene TRANS-FACTORIAL HepG2 Assay for human Retinoid X Receptor alpha (RXRa) (AID 2283012)
# Sequence of Retinoic acid receptor RXR-alpha (Homo sapiens) (P19793 whole entry, looked up, the tested form may be a part): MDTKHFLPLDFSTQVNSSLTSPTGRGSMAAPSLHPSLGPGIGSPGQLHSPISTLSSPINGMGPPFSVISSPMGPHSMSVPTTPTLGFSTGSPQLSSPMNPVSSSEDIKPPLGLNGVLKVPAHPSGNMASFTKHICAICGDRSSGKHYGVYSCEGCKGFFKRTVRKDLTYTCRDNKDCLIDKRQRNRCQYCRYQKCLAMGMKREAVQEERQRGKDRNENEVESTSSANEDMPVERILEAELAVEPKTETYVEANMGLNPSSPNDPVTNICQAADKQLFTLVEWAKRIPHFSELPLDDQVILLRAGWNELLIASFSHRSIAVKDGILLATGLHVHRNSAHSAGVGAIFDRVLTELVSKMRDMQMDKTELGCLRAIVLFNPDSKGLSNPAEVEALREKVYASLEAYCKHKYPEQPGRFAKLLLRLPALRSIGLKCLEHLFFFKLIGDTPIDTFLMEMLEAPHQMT
# Procedure, shortened: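 Transient transfection of human HepG2 with multiple GAL4-UAS reporter constructs; 24 h compound exposure; total RNA isolated, reverse-transcribed, PCR-amplified, 6-FAM labelled, HpaI-cut, resolved by capillary electrophoresis. Positive-direction fit versus DMSO.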
# [5] = target: human Thyroid Receptor alpha (THRa1), THRA (gene 7067) (UniProt P10827); test: ATG_THRa1_TRANS: Attagene TRANS-FACTORIAL HepG2 Assay for human Thyroid Receptor alpha (THRa1) (AID 2283014)
# Sequence of human Thyroid Receptor alpha (THRa1), THRA (gene 7067) (P10827 whole entry, looked up, the tested form may be a part): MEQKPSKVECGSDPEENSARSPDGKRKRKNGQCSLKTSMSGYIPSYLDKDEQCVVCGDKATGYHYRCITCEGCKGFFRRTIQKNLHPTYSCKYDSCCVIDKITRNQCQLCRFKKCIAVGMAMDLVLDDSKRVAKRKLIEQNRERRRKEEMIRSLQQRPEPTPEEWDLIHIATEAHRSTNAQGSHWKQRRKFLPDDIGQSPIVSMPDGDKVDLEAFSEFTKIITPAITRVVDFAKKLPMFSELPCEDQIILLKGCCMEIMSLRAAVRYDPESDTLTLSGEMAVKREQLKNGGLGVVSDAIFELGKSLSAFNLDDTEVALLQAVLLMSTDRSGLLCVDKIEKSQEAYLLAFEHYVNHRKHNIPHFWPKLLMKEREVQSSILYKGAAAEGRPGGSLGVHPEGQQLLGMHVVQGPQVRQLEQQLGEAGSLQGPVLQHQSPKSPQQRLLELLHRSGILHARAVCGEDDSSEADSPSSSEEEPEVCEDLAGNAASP
# Procedure, shortened: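 Transient HepG2 transfection, NR-Gal4 chimera driving GAL4-UAS reporters; 24 h compound exposure; total RNA, oligo(dT) RT, PCR, fluorescent primer extension, capillary electrophoresis. Upward direction vs DMSO control.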
# [6] = target: human Vitamin D Receptor (VDR), VDR (gene 7421) (UniProt P11473); test: ATG_VDR_TRANS: Attagene TRANS-FACTORIAL HepG2 Assay for human Vitamin D Receptor (VDR) (AID 2283022)
# Sequence of human Vitamin D Receptor (VDR), VDR (gene 7421) (P11473 whole entry, looked up, the tested form may be a part): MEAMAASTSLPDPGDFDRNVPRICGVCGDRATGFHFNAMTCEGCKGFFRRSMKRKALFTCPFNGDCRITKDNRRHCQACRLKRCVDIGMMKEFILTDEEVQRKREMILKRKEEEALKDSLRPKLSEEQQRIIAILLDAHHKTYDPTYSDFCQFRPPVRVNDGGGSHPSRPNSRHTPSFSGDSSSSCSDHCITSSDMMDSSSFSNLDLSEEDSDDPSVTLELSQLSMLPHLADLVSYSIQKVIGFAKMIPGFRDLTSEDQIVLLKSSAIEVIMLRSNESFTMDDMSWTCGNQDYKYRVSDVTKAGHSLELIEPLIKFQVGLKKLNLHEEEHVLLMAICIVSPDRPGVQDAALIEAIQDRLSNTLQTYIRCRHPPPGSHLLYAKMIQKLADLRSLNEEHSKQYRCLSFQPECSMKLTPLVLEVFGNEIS
# Procedure, shortened: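 RT-PCR/capillary electrophoresis read-out of reporter mRNA induction in transiently transfected HepG2; 24 h dosing; chimeric NR-Gal4 (TRANS format); gain-of-signal fit against DMSO baseline.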
# [7] = target: human Peroxisome Proliferator-activated Receptor delta (PPARd), PPARD (gene 5467) (UniProt Q03181); test: ATG_PPARd_TRANS: Attagene TRANS-FACTORIAL HepG2 Assay for human Peroxisome Proliferator-activated Receptor delta (PPARd) (AID 2283002)
# Procedure, shortened: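 Read-out is induced reporter mRNA, quantified by RT-PCR with fluorescent labelling and capillary electrophoresis after 24 h dosing. Cells are HepG2 transiently carrying multiple GAL4-UAS reporter units driven by exogenous NR-GAL4 chimeras; DMSO serves as baseline.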
# [8] = target: human Retinoic Acid Receptor beta (RARb), RARB (gene 5915) (UniProt P10826); test: ATG_RARb_TRANS: Attagene TRANS-FACTORIAL HepG2 Assay for human Retinoic Acid Receptor beta (AID 2283004)
# Sequence of human Retinoic Acid Receptor beta (RARb), RARB (gene 5915) (P10826 whole entry, looked up, the tested form may be a part): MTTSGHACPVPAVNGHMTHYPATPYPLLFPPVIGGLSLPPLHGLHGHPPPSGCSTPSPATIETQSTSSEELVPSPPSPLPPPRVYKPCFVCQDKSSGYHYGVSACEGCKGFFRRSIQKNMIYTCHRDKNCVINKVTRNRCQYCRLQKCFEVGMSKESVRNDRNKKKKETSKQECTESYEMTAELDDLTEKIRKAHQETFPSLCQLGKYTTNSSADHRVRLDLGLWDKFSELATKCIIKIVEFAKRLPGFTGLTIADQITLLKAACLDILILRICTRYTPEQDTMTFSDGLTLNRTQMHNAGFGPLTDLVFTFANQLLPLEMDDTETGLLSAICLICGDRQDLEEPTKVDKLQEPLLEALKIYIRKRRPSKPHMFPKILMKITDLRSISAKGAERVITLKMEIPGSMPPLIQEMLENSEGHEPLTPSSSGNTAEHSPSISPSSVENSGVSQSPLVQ
# Procedure, shortened: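 Readout is reporter mRNA induction: RNA reverse-transcribed, PCR-amplified, FAM-labelled, HpaI-cut and resolved by capillary electrophoresis. Transiently transfected HepG2 cells carrying exogenous NR–Gal4 chimeras were dosed for 24 h; activity fitted upward relative to DMSO.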
# [9] = target: Retinoic acid receptor alpha (Homo sapiens) (UniProt P10276); test: ATG_RARa_TRANS: Attagene TRANS-FACTORIAL HepG2 Assay for human Retinoic Acid Receptor alpha (RARa) (AID 2283005)
# Procedure, shortened: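 Reporter transcripts, measured by RT-PCR with fluorescent labeling and capillary electrophoresis after 24 h dosing, reflect activity of an exogenous human RARa–GAL4 fusion in transiently transfected HepG2. Fitted for increase relative to DMSO.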
# [10] = read-out: Intercellular Adhesion Molecule 1 (ICAM1), ICAM1 (gene 3383); test: BSK_3C_ICAM1: BioMAP Diversity Plus: 3C Assay for Intercellular Adhesion Molecule 1 (ICAM1) Biomarker Activity (AID 2283003; active = hit-call score of the fitted dose curve at least 0.9, where 1 is the maximum; inactive = score below 0.9); conditions: primary human endothelial cells (HUVEC); actives raise or lower the signal
# Procedure, shortened: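 ICAM-1 levels measured by ELISA after HUVEC cultures in the 3C system had been dosed for 24 h. Gain or loss of signal relative to DMSO was fitted in both directions.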
# [11] = BSK_3C_Proliferation: Cell Proliferation Assessment in the BioMAP Diversity Plus: 3C Assay (AID 2283006; active = hit-call score of the fitted dose curve at least 0.9, where 1 is the maximum; inactive = score below 0.9;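 for AC50: potency may reflect either rise or fall in cell number versus DMSO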); conditions: primary human endothelial cells (HUVEC)
# Procedure, shortened: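 Read-out is total protein by SRB absorbance at 560 nm, taken as a proxy for relative cell number. Primary human umbilical vein endothelium cultured below confluence was dosed for 48 h, TCA-fixed and SRB-stained; curves were fitted bidirectionally versus DMSO.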
# [12] = read-out: E-selectin (Homo sapiens) (UniProt P16581); test: BSK_3C_Eselectin: BioMAP Diversity Plus: 3C Assay for Eselectin Biomarker Activity (AID 2283015; active = hit-call score of the fitted dose curve at least 0.9, where 1 is the maximum; inactive = score below 0.9;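 for outcome: cell surface E-selectin protein quantified by ELISA 24 h after dosing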); conditions: primary human endothelial cells (HUVEC); actives raise or lower the signal
# Procedure, shortened: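 HUVEC, 3C stimulation; compound exposure 24 h; E-selectin by ELISA; gain- or loss-of-signal fitted bidirectionally vs DMSO baseline.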
# [13] = read-out: Interleukin-1 alpha (IL1a), IL1A (gene 3552); test: BSK_BE3C_IL1a: BioMAP Diversity Plus: BE3C Assay for Interleukin-1 alpha (IL1a) Biomarker Activity (AID 2283016; active = hit-call score of the fitted dose curve at least 0.9, where 1 is the maximum; inactive = score below 0.9); conditions: primary human bronchial epithelial cells; actives raise or lower the signal
# Procedure, shortened: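 BE3C primary human bronchial epithelium; cpd 24 h; IL-1a by ELISA; bidirectional fit vs DMSO; parallel SRB (0.1% SRB, 10% TCA fix, 560 nm) for cytotoxicity.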
# [14] = read-out: Monocyte Chemoattractant Protein-1 (MCP1), CCL2 (gene 6347); test: BSK_4H_MCP1: BioMAP Diversity Plus: 4H Assay for Monocyte Chemoattractant Protein-1 (MCP1) Biomarker Activity (AID 2283018; active = hit-call score of the fitted dose curve at least 0.9, where 1 is the maximum; inactive = score below 0.9); conditions: primary human endothelial cells (HUVEC); actives raise or lower the signal
# Procedure, shortened: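 ELISA read-out of MCP-1 from human vascular endothelial primary cells taken at 24 hours after compound exposure. Activity was fitted in both directions relative to DMSO, which served as negative control.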
# [15] = read-out: Human Leukocyte Antigen - DR isotype (HLADR), HLA-DRA (gene 3122); test: BSK_3C_HLADR: BioMAP Diversity Plus: 3C Assay for Human Leukocyte Antigen - DR isotype (HLADR) Biomarker Activity (AID 2283019; active = hit-call score of the fitted dose curve at least 0.9, where 1 is the maximum; inactive = score below 0.9;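 for outcome: ELISA of cell-surface HLA-DR on HUVEC 24 h after dosing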); conditions: primary human endothelial cells (HUVEC); actives raise or lower the signal
# Procedure, shortened: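 HUVEC, 3C stimulation, 24 h post-dose; HLA-DR by ELISA; bidirectional curve fit vs DMSO baseline; gain or loss of signal scored.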
# [16] = read-out: Interleukin-8 (IL8), CXCL8 (gene 3576); test: BSK_3C_IL8: BioMAP Diversity Plus: 3C Assay for Interleukin-8 (IL8) Biomarker Activity (AID 2283020; active = hit-call score of the fitted dose curve at least 0.9, where 1 is the maximum; inactive = score below 0.9); conditions: primary human endothelial cells (HUVEC); actives raise or lower the signal
# Procedure, shortened: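 ELISA read-out of IL-8 from human umbilical vein endothelium, measured 24 h after chemical dosing. Activity is expressed relative to DMSO negative control, with both increases and decreases fitted.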
# [17] = target: Peroxisome proliferator-activated receptor gamma (Homo sapiens) (UniProt P37231); test: ATG_PPARg_TRANS: Attagene TRANS-FACTORIAL HepG2 Assay for human Peroxisome Proliferator-activated Receptor-gamma (PPARg) (AID 2283007)
# Sequence of Peroxisome proliferator-activated receptor gamma (Homo sapiens) (P37231 whole entry, looked up, the tested form may be a part): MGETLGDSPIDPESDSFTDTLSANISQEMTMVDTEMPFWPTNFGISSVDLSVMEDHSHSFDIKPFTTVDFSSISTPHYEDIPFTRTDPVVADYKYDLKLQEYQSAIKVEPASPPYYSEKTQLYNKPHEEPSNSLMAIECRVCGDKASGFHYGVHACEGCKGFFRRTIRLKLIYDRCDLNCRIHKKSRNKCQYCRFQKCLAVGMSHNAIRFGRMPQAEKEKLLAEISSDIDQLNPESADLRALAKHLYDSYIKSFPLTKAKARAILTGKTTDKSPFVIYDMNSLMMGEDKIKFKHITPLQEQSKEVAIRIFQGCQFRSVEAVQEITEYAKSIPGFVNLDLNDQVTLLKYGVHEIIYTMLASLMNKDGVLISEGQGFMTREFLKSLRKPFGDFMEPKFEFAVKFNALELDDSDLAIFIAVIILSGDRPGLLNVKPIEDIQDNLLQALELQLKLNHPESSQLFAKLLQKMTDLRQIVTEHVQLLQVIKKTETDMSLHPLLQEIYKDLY
# Procedure, shortened: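 HepG2 cells transiently transfected with multiplexed GAL4-UAS reporter units and exogenous chimeric NR-Gal4 proteins; reporter mRNA quantified after 24 h compound exposure by RT-PCR, fluorescent labelling, HpaI digestion and capillary electrophoresis; gain-of-signal fitted versus DMSO baseline.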
# [18] = target: human Retinoic Acid Receptor gamma (RARg), RARG (gene 5916) (UniProt P13631); test: ATG_RARg_TRANS: Attagene TRANS-FACTORIAL HepG2 Assay for human Retinoic Acid Receptor gamma (RARg) (AID 2283009)
# Sequence of human Retinoic Acid Receptor gamma (RARg), RARG (gene 5916) (P13631 whole entry, looked up): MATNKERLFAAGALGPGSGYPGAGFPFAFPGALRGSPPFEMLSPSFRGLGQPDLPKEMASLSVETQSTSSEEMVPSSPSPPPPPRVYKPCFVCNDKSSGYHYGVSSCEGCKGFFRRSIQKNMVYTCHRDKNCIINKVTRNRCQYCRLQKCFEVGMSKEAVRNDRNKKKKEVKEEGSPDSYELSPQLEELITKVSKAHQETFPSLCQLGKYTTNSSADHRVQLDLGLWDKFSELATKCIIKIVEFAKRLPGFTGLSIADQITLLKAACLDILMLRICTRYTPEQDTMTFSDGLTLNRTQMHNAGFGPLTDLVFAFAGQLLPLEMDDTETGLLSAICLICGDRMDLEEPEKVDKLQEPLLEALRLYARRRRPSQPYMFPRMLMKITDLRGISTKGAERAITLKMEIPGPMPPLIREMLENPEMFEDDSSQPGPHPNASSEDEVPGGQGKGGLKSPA
# Procedure, shortened: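 Transient transfection of HepG2 with multi-reporter constructs, then 24 h chemical treatment. Total RNA isolated, reverse-transcribed, PCR-amplified, fluorescently labelled and resolved by capillary electrophoresis; activity scored as mRNA induction versus DMSO.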
# [19] = target: human RAR-related Orphan Receptor gamma (RORg), RORC (gene 6097) (UniProt P51449); test: ATG_RORg_TRANS: Attagene TRANS-FACTORIAL HepG2 Assay for human RAR-related Orphan Receptor gamma (RORg) (AID 2283011)
# Sequence of human RAR-related Orphan Receptor gamma (RORg), RORC (gene 6097) (P51449 whole entry, looked up, the tested form may be a part): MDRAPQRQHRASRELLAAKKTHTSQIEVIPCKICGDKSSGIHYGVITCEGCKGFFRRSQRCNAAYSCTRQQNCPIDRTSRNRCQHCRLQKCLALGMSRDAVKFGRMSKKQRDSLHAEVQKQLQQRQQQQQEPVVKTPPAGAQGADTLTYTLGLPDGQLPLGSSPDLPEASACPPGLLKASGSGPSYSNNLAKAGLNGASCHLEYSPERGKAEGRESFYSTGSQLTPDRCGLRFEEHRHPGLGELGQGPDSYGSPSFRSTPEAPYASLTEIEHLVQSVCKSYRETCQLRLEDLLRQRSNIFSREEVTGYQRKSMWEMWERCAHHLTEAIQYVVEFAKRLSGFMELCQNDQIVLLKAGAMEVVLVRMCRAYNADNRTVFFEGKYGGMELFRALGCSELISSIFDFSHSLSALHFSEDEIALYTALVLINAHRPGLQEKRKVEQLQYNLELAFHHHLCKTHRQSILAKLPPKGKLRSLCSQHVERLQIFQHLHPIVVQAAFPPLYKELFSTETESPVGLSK
# Procedure, shortened: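 Transient MRTU transfection of HepG2 (TRANS format, exogenous NR-Gal4 chimera). 24 h dosing. Total RNA → oligo(dT) RT → PCR → 6-FAM labelling → HpaI cut → CE. Gain vs DMSO.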
# [20] = target: human Retinoid X Receptor beta (RXRb), RXRB (gene 6257) (UniProt P28702); test: ATG_RXRb_TRANS: Attagene TRANS-FACTORIAL HepG2 Assay for human Retinoid X Receptor beta (RXRb) (AID 2283013)
# Sequence of human Retinoid X Receptor beta (RXRb), RXRB (gene 6257) (P28702 whole entry, looked up, the tested form may be a part): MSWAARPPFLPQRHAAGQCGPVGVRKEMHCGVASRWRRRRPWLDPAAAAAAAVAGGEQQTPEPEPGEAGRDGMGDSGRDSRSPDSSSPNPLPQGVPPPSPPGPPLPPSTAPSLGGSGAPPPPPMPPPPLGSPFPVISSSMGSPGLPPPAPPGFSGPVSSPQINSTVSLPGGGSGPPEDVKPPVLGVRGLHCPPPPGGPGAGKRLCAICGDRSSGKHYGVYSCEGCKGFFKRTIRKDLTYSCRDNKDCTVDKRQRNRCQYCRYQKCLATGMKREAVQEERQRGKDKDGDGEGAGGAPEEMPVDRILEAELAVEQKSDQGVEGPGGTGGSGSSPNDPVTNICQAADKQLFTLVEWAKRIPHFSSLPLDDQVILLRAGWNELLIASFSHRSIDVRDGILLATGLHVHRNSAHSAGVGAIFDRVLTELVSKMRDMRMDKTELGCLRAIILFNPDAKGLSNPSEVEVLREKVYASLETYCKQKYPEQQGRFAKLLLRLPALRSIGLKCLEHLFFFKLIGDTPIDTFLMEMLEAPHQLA
# Procedure, shortened: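 Transfect HepG2 with GAL4-UAS multi-reporter constructs (chimeric NR-Gal4, TRANS format); dose compound 24 h; isolate RNA, RT-PCR, FAM primer extension, HpaI digest; quantify by capillary electrophoresis; positive direction vs DMSO.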
structure (smiles),measurement,setting,value
CC(C)COC(=O)C=Cc1ccccc1,outcome,[1],inactive
same,AC50,[2],29.4 µM (active)
same,outcome,[3],inactive
same,outcome,[4],inactive
same,outcome,[5],inactive
same,outcome,[6],inactive
CN(C)CCCN(C)C,outcome,[7],inactive
same,outcome,[8],inactive
same,outcome,[9],inactive
same,outcome,[2],inactive
same,outcome,[3],inactive
same,outcome,[4],inactive
same,outcome,[5],inactive
same,outcome,[6],inactive
O=C(Cl)c1cc(C(=O)Cl)cc(C(=O)Cl)c1,outcome,[7],inactive
same,AC50,[10],12.7 µM (active)
same,AC50,[11],6.87 µM (active)
same,outcome,[4],inactive
same,outcome,[5],inactive
same,AC50,[12],15.1 µM (active)
same,AC50,[13],29.5 µM (active)
same,AC50,[14],12.8 µM (active)
same,AC50,[15],10.5 µM (active)
same,AC50,[16],9.93 µM (active)
C=CC=CC=CCCCCC,outcome,[7],inactive
same,outcome,[10],inactive
same,outcome,[11],inactive
same,AC50,[17],6.66 µM (active)
same,AC50,[2],6.77 µM (active)
same,outcome,[3],inactive
same,outcome,[5],inactive
same,outcome,[12],inactive
same,outcome,[13],inactive
same,outcome,[14],inactive
same,outcome,[15],inactive
same,outcome,[16],inactive
CC(=O)Oc1ccc(C(C)=O)cc1,outcome,[1],inactive
same,outcome,[18],inactive
same,outcome,[3],inactive
same,outcome,[19],inactive
same,outcome,[4],inactive
same,outcome,[6],inactive
N=c1ccn2c(n1)O[C@H]1[C@H](O)[C@@H](CO)O[C@H]12,outcome,[1],inactive
same,outcome,[5],inactive
Nc1ccc(Cl)cc1Cl,outcome,[1],inactive
same,outcome,[2],inactive
same,outcome,[19],inactive
same,outcome,[4],inactive
same,outcome,[20],inactive
CCOC(=O)NNc1nncc2ccccc12,outcome,[7],inactive
same,outcome,[8],inactive
same,outcome,[2],inactive
same,outcome,[18],inactive
same,outcome,[4],inactive
same,outcome,[5],inactive
same,outcome,[6],inactive
CNC(=S)NN,outcome,[7],inactive
same,outcome,[8],inactive
same,outcome,[9],inactive
same,outcome,[18],inactive
same,outcome,[3],inactive
same,outcome,[19],inactive
same,outcome,[4],inactive
same,outcome,[20],inactive
same,outcome,[5],inactive
COCCCOCCCOC,outcome,[1],inactive
same,outcome,[2],inactive
same,outcome,[19],inactive
same,outcome,[20],inactive
C=C1[C@H]2CC[C@@H]3[C@H]2C(C)(C)CCC[C@]13C,outcome,[7],inactive
same,outcome,[8],inactive
same,outcome,[2],inactive
same,outcome,[18],inactive
same,outcome,[4],inactive
same,outcome,[20],inactive
CCc1c(C(=O)O)c(=O)cnn1-c1ccc(Cl)cc1,outcome,[1],inactive
same,outcome,[17],inactive
same,outcome,[2],inactive
same,outcome,[6],inactive
COCc1c(C(C)C)nc(C(C)C)c(/C=C/[C@@H](O)C[C@@H](O)CC(=O)O)c1-c1ccc(F)cc1,outcome,[7],inactive
same,outcome,[10],inactive
same,AC50,[11],0.039 µM (active)
same,AC50,[17],12.8 µM (active)
same,AC50,[2],1.76 µM (active)
same,outcome,[4],inactive
same,outcome,[20],inactive
same,outcome,[13],inactive
same,AC50,[14],0.00777 µM (active)
same,AC50,[15],0.106 µM (active)
same,AC50,[16],0.0685 µM (active)
same,outcome,[6],inactive
CC(C)c1ccc(C=O)cc1,outcome,[7],inactive
same,outcome,[17],inactive
same,outcome,[2],inactive
same,outcome,[3],inactive
same,outcome,[19],inactive
same,outcome,[5],inactive
same,outcome,[6],inactive
CCN(CCO)c1cccc(C)c1,outcome,[7],inactive
same,outcome,[17],inactive
same,AC50,[2],27 µM (active)
same,outcome,[18],inactive
same,outcome,[4],inactive
same,outcome,[20],inactive
